Screening results as filed in PubChem.
This is a sample that favours compounds with a hit; in the whole collection about 2.6% have one here.
TROY NFkB inh: inhibitors of TROY-driven NF-kB signaling, primary screen, Q293 LMP1-TROYcd cells, NF-kB luciferase, uHTS | Q293 LMP1-TROYcd NF-kB luciferase reporter, 4 h | inhibition, % at 10 µM | 360,000 compounds, 0.98% hits | AID 1347056, 2019;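 active = compounds whose plate-normalised and pattern-corrected inhibition of the luciferase reporter signal at the single screening dose is 50% or more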
TWEAK-Fn14 inh: inhibitors of TWEAK-Fn14 signaling, primary screen, luciferase reporter cells, uHTS; TWEAK-stimulated Fn14 reporter cells, luciferase luminescence, 8 h; AID 1159606, 2016; inhibition, % at 10 µM; 360,000 compounds, 2% hits; in the data active = inhibition above about 50%
EBV LMP1 NFkB: EBV LMP1-driven NF-kappaB luciferase reporter inhibitors, primary screen, cell-based, luminescence, single point; inhibition, % at 12.5 µM; LMP1-induced NF-kappaB luciferase reporter cells; AID 504558, 2011; 350,000 compounds, 0.69% hits; in the data active = inhibition above about 41%
LGR2 inh: inhibitors of bursicon-induced LGR2 CRE-luciferase signal, primary screen, cell-based, HEK293, CRE-luciferase reporter, bursicon stimulation. bursicon-stimulated, 4 h. inhibition, % at 9.99 µM. Drosophila bursicon receptor LGR2 (rickets). 380,000 compounds, 0.35% hits. AID 720647, 2013;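 active = drop in luminescence signal, shown as inhibition above about 50% in the replicate tests, limit read from the data, passing the limit was not always enough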;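 note: agonist challenge used bursicon conditioned medium at about half maximal strength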
EWS-Fli inh: EWS/Fli-driven NR0B1 reporter inhibitors, primary screen, A673 cells, NR0B1 luciferase, luminescence, MLPCN library | viability-normalised | inhibition, % at 12.6 µM | 350,000 compounds, 0.67% hits | AID 651661, 2012;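 active = mean inhibition of at least 50% after viability correction, with every replicate also passing that limit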;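 note: firefly luciferase signal divided by Alamar Blue viability fluorescence both relative to DMSO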
Hits are given with their value.

For Cc1ccc(S(=O)(=O)N(C)C[C@H]2Oc3ccc(NC(=O)CCCN(C)C)cc3CC(=O)N([C@@H](C)CO)C[C@H]2C)cc1 the results were LGR2 inh inactive and EWS-Fli inh inactive.
Screening COc1ccc(CC(=O)N2CCOCC2)cc1OC returned TROY NFkB inh inactive, TWEAK-Fn14 inh inactive and EBV LMP1 NFkB inactive.
COc1cc2c(cc1NC(=O)C(C)Sc1ccc(NC(C)=O)cc1)oc1ccccc12 (stereo not drawn) was read as TROY NFkB inh inactive, TWEAK-Fn14 inh 66, EBV LMP1 NFkB inactive and LGR2 inh inactive.
For CCOc1ccc2[nH]c(=O)c(CN(CCN3CCCC3)C(=S)Nc3ccccc3OCC)cc2c1 the results were TROY NFkB inh inactive, TWEAK-Fn14 inh inactive, EBV LMP1 NFkB inactive, LGR2 inh inactive and EWS-Fli inh 55.
`CS(=O)(=O)Nc1ccc2c(c1)[C@@H]1C[C@H](CC(=O)NCc3ccc(Cl)cc3)O[C@@H](CO)[C@@H]1O2` gave LGR2 inh inactive and EWS-Fli inh inactive.
Screening COc1cc(C(=O)NCCOc2ccccc2)cc(OC)c1OC returned TROY NFkB inh inactive, TWEAK-Fn14 inh inactive, EBV LMP1 NFkB inactive, LGR2 inh inactive and EWS-Fli inh inactive.
O=C1NC(c2ccccc2)=C(c2ccccc2)C1=O was read as TROY NFkB inh inactive, TWEAK-Fn14 inh inactive, EBV LMP1 NFkB inactive, LGR2 inh inactive and EWS-Fli inh inactive.
For Cn1c(N)c(C(=O)COC(=O)c2cc(S(=O)(=O)N3CCOCC3)ccc2F)c(=O)n(C)c1=O the results were TROY NFkB inh inactive, TWEAK-Fn14 inh inactive, EBV LMP1 NFkB inactive, LGR2 inh inactive and EWS-Fli inh 67.0.
`COc1ccc(C(C(=O)NC2CCCCC2)N(C(=O)CCl)c2ccc(OC)cc2)cc1` (stereo not drawn) gave TROY NFkB inh inactive, TWEAK-Fn14 inh 64 and EBV LMP1 NFkB inconclusive.
Screening C[C@@H]1CN([C@@H](C)CO)C(=O)Cc2cc(NC(=O)Cc3ccccc3)ccc2O[C@H]1CN(C)CC1CCCCC1 returned LGR2 inh inactive and EWS-Fli inh inactive.
`Cc1ccc(C(=O)N/C(=C\c2ccc(-c3cccc([N+](=O)[O-])c3)o2)C(=O)NCCCN(C)C)cc1` gave TROY NFkB inh inactive, TWEAK-Fn14 inh inactive, EBV LMP1 NFkB inactive and EWS-Fli inh inactive.
For COC(=O)C1=C(C)N(Cc2cccc(C(F)(F)F)c2)C(=NCc2cc(OC)c(OC)c(OC)c2)NC1c1ccccc1C(F)(F)F (stereo not drawn) the results were LGR2 inh inactive and EWS-Fli inh inactive.
For CCC(C)n1c(NC(=O)c2ccccc2)c(C#N)c2nc3ccccc3nc21 (stereo not drawn) the results were TROY NFkB inh 58.2, TWEAK-Fn14 inh inactive, EBV LMP1 NFkB inactive and LGR2 inh inactive.
`C[C@H](O)C#Cc1ccc2c(c1)O[C@@H](CN(C)C(=O)C1CC1)[C@@H](C)CN([C@@H](C)CO)S2(=O)=O` gave LGR2 inh inactive and EWS-Fli inh inactive.
O=C(N/N=C/c1ccc2c(c1)OCO2)c1cccnc1 was read as TROY NFkB inh inactive, TWEAK-Fn14 inh inactive, EBV LMP1 NFkB inactive, LGR2 inh inactive and EWS-Fli inh inactive.
`CCC(C)NC(=O)c1cc2cc3ccc(OC)cc3nc2s1` (stereo not drawn) gave TROY NFkB inh inactive, TWEAK-Fn14 inh 51 and EBV LMP1 NFkB inactive.
Screening CCn1cc(S(=O)(=O)Nc2ccc3c(c2)OCCO3)cn1 returned TROY NFkB inh 85.9, TWEAK-Fn14 inh 88.0, EBV LMP1 NFkB inactive, LGR2 inh inactive and EWS-Fli inh inactive.
Screening CC(=O)Oc1ccc(C(=O)Nc2ccccc2NC(=O)c2ccc(OC(C)=O)cc2)cc1 returned TROY NFkB inh inactive, TWEAK-Fn14 inh inactive, EBV LMP1 NFkB inactive, LGR2 inh inactive and EWS-Fli inh inactive.
`N#Cc1c(-c2ccccc2)nc(SCC(=O)N2c3ccccc3Sc3ccccc32)[nH]c1=O` gave TROY NFkB inh 55.0, TWEAK-Fn14 inh inactive, EBV LMP1 NFkB inactive, LGR2 inh inactive and EWS-Fli inh inactive.
Screening C[C@H]1CCCCO[C@@H](CN(C)S(=O)(=O)c2cn(C)cn2)[C@@H](C)CN([C@@H](C)CO)C(=O)c2cc(NC(=O)Nc3ccc(C(F)(F)F)cc3)ccc2O1 returned LGR2 inh inactive and EWS-Fli inh inactive.
